Results: ChEMBL document CHEMBL3988442, “University of Dundee, Small-Polar-MMV Screening Library” (2021)

What was measured:
[1] = target: T1, Aspartate--tRNA(Asp/Asn) ligase (Mycobacterium tuberculosis (strain ATCC 25618 / H37Rv)) (UniProt P9WFW3); experiment: Assay for Asp RNA synthetase-1 from Mycobacterium tuberculosis; assay type: functional; design: scale not given: direction of the effect not stated beside the values; settings: 30 µM; further: in the data most compounds retested in dose-response had high values
T1 sequence (whole entry): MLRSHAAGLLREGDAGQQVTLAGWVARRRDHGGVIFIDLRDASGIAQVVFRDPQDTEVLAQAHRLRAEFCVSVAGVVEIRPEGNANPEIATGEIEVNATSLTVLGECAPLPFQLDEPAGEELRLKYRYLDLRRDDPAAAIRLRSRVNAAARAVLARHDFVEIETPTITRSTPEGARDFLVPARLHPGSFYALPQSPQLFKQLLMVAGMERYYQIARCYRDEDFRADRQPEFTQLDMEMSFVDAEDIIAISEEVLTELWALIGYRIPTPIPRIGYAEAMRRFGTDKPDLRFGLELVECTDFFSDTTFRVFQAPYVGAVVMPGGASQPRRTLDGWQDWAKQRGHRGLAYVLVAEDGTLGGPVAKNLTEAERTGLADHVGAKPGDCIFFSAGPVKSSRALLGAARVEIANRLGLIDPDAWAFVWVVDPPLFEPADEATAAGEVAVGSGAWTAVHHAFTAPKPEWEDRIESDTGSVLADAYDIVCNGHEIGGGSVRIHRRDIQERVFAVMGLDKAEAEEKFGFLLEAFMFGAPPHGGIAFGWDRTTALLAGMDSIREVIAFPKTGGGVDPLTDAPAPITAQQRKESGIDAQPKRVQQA

[2] = target: Shiga toxin 2 (Escherichia coli O157:H7) (UniProt P09385+P09386); experiment: E. coli 0.157:H7 Shiga Toxin SOP - stx2 screening assay; assay type: functional; design: scale not given: direction of the effect not stated beside the values; settings: 30 µM

Row | Compound | Percent Effect [1] [%] | Percent Effect [2] [%]
1 | O=C(C1CC1)N1CCCC1C1CCN(Cc2ccccc2)CC1 (stereo unspecified) | -4.34 | -13.2
2 | CCCn1nc(C)c(CNC(=O)C2COc3c(cccc3OC)C2)c1C (stereo unspecified) | 0.114 | -6.29
3 | O=S1(=O)CCN(Cc2cccnc2)[C@H]2CCN(c3ncccn3)CC[C@H]21 | 1.96 | -36.2
4 | CCC(C)NC(=O)NCCCn1nc2ccccn2c1=O (stereo unspecified) | 1.23 | 22.8
5 | Cc1ccc(Cl)cc1C(=O)N1CCC2(CC1)c1ccccc1[C@@H](N)[C@@H]2O | -0.814 | -5.92
6 | O=C([C@H]1C[C@H]2OCC[C@H]2N(C(=O)C2CCOCC2)C1)N1CCCCO1 | 0.757 | -26.6
7 | Cc1nc(CN(C)C2CCCN(c3cccnn3)C2)no1 (stereo unspecified) | -6.37 | -10.7
8 | CCOC[C@@H]1CCC[C@@]12CN(Cc1nccs1)CCO2 | -0.28 | 13.3
9 | Cc1cc(C)n(CC(=O)NC(Cc2ccsc2)c2ccccn2)c(=O)n1 (stereo unspecified) | -2.19 | -15.3
10 | CCN1CCN(C2CCN(Cc3ncc(C(C)(C)C)o3)CC2)C1=O | -3.69 | 6.2
11 | Cc1cccc(C2(C(=O)NCCCn3cccn3)CC2)c1 | -9.29 | -5.42
12 | Fc1ccc(CN2CCO[C@H]3[C@H](OCCN4CCCC4)CC[C@@H]32)cc1 | 2.94 | -20.2
13 | CCSCCNC(=O)C(c1cccc(C)c1)N(C)C (stereo unspecified) | 0.569 | -22.9
14 | Cc1ccc2c(ccn2CCC(=O)O)c1 | 0.776 | -8.69
15 | CN(CCc1ccccc1)Cc1cc(C(=O)N2CCN(C)C(=O)C2)no1 | -2.28 | -18.1
16 | CC(C)c1nn(CC(=O)N2CCCCC2)c(=O)c2c1cnn2C(C)(C)C | -5.41 | 2.7
17 | CCC(NC(=O)C1CCN(S(=O)(=O)N(C)C)CC1)c1ccc(C)c(C)c1 (stereo unspecified) | 4.22 | -32.8
18 | CCc1noc(C(C)N2CCN(Cc3noc(C)n3)CC2)n1 (stereo unspecified) | -5.46 | -10.9
19 | Cn1ncc2c(=O)[nH]c(CN3CCCC3Cc3ccccc3)nc21 (stereo unspecified) | 2.98 | 35.6
20 | O=C(CCc1cscn1)N1CCCC1c1noc(C2CC2)n1 (stereo unspecified) | -1.43 | 22.4
21 | c1csc(CN2CCO[C@H]3[C@H](OCCN4CCCC4)CC[C@@H]32)n1 | 2.94 | -36.8
22 | CCc1cnc(CN(C(C)=O)C2CCN(CCc3cccs3)C2)o1 (stereo unspecified) | -1.49 | 21.4
23 | Cc1cnn(CC2CCCN2C(=O)c2cc3ccccc3[nH]2)c1 (stereo unspecified) | 1.27 | 14.6
24 | CCC(C)CNc1ccc2oc(COC)nc2c1 (stereo unspecified) | 65.3 | -59.7
25 | Cc1cc(F)cc(S(=O)(=O)NCCCN2CCC(O)CC2)c1 | 4.04 | -67.2
26 | CC(C)C(=O)N1CCN(Cc2csc(-c3ncccn3)n2)CC1 | -4.22 | 0.445

Row | Compound | Percent Effect [1] [%] | Percent Effect [2] [%]
27 | Cc1cc2c(=O)n3c(nc2s1)CCN(C(=O)c1cnn(C)c1C)CC3 | 0.849 | 5.44
28 | CC(=O)N1CC[C@@H]2CN(C(=O)c3ccco3)CCO[C@@H]2C1 | 4.25 | -3.17
29 | CC(NC1CCN(CCS(C)(=O)=O)CC1)c1ccc(Cl)cc1 (stereo unspecified) | 7.04 | -1.87
30 | c1coc(-c2noc(CN3CCC(c4ccn[nH]4)CC3)n2)c1 | 0.546 | 0.0749
31 | CC(c1nc(C(C)(C)C)no1)N1CCN(CC(=O)N2CCOCC2)CC1 (stereo unspecified) | -1.23 | 7.56
32 | CCC(CC)C(CNC(=O)Nc1cc(C)nn1C)N1CCOCC1 (stereo unspecified) | -8.48 | -29.4
33 | CN(Cc1ccsc1)C(=O)c1cccc(S(=O)(=O)NC(C)(C)C)c1 | -1.73 | -33.3
34 | Cc1nc(C)n(C2CCCN(C(=O)c3ccc(NC4CC4)nc3)C2)n1 (stereo unspecified) | -1.66 | -7.5
35 | Cc1ccoc1C(=O)N1C[C@H]2CCC[C@@]2(COCc2ccncc2)C1 | 6.22 | -14.5
36 | CN(c1ccncn1)C1CC2(CCN(C(=O)CCc3cccs3)C2)C1 (stereo unspecified) | -1.32 | -23.3
37 | Cc1ccccc1Cc1cnc(NC(=O)C2CNC(=O)N2)s1 (stereo unspecified) | 6.1 | 3.51
38 | Cc1cnn(CC2CCCCN2Cc2noc(C3CC3)n2)c1 (stereo unspecified) | -2.57 | 26.8
39 | COc1ccc(OC)c(NC(=O)c2nc3ccccc3n(C)c2=O)c1 | 1.01 | -23.2
40 | Cc1nc(C)n(CC2CCCN(c3ncnc4ccsc34)C2)n1 (stereo unspecified) | 0.756 | 28.8
41 | Cn1ncc2c1C(COCC1CC1)CN(Cc1ccoc1)C2 (stereo unspecified) | -4.51 | -1.73
42 | COc1ccccc1N1CCC(CNCc2cccc(O)c2)C1 (stereo unspecified) | 2.22 | -10.3
43 | Cc1cc(C)c(CNC(=O)NCC(O)c2cccc(F)c2)c(=O)[nH]1 (stereo unspecified) | 2.36 | 28.2
44 | CCn1cnnc1CNC(=O)N(C)Cc1ccc2c(c1)OCCO2 | 14.5 | 13.4
45 | O=C(CSC1=NS(=O)(=O)c2cc(F)ccc2N1)Nc1cccc(Cl)c1 | 4.04 | -1.14
46 | CNC(=O)Cc1ccc(NC(=O)NC(C)C(C)C)cc1 (stereo unspecified) | -6.08 | -0.988
47 | Cc1nccn1CCCC(=O)N1CCC(Nc2cccnn2)CC1 | -0.211 | -6.43
48 | Cc1ccc2c(c1)C1(CCNCC1)CN2C(=O)CN(C)C | -0.657 | 6.1
49 | CCn1cc2c(n1)CN(C(=O)c1ccncc1)CC2COCC1CC1 (stereo unspecified) | 3.06 | -17.4
50 | c1ncn(CC2CCCCN2Cc2noc(C3CC3)n2)n1 (stereo unspecified) | 3.28 | 26
51 | C=C1c2ccccc2C(=O)N1CCC(=O)N1CCNC(=O)C1 | -2.35 | 25.2
52 | COc1cc(N2CC[C@H](O)[C@@H]2Cc2cnn(C)c2)ncn1 | -4.05 | -1.67

Row | Compound | Percent Effect [1] [%] | Percent Effect [2] [%]
53 | Cc1ccc(NC2CCN(C(=O)c3cccn3C)CC2)nn1 | -9.26 | -60.3
54 | Cn1ccc(CN2CCC(Oc3ccccc3)CC2)cc1=O | -1.21 | -5.66
55 | O=C(CN1CCc2ccccc21)Nc1ccc(OC(F)F)cc1 | 0.418 | -7.39
56 | O=C1CCc2cc(-c3csc(CCN4CCCC4=O)n3)ccc2N1 | -0.577 | -10.4
57 | Cc1cnn(CC2CCCN2Cc2ncc(-c3ccccc3)o2)c1 (stereo unspecified) | 4.6 | 25.3
58 | COc1ccc(C2=CCN(C(=O)C3CC(=O)N(C4CC4)C3)CC2)cc1 (stereo unspecified) | 1.54 | 2.8
59 | CC(C)Cc1cc(NC(=O)c2ccc[nH]2)n(C)n1 | -0.121 | 7.24
60 | CC(=O)N1CC(Cc2nccc3ccn(C)c23)C1 | 1.31 | -32.1
61 | Cc1cc(-c2ccc(C(=O)O)cc2)nc(C2CCCN(C(C)C)C2)n1 (stereo unspecified) | -0.0735 | -2.97
62 | COCCOc1ncccc1CNCc1c(C)nn(C)c1N(C)C | -5.91 | 7.43
63 | O=C(c1cccnc1)N1CCC2(CC1)CCN(c1ccsc1)C2=O | 3.8 | -6.67
64 | O=C(CCc1cc2n(n1)CCN(Cc1ncc[nH]1)C2)N1CCCC1 | -0.827 | -2
65 | Cc1nc(CN2C(=O)CCC23CCN(c2ncccn2)CC3)cs1 | 4.19 | -30.4
66 | COC(=O)C1CCN(C(=O)c2ccc(N(C)S(C)(=O)=O)c(C)c2)CC1 | -4.11 | -5.54
67 | COCC1CCN(C(=O)c2cccc(S(=O)(=O)NCC3(C)COC3)c2)C1 (stereo unspecified) | 5.94 | 10.4
68 | COc1ccc(-c2csc(N)c2C#N)cc1OC | 3.46 | -24.5
69 | O=C(Nc1cccc(CNCc2csc(Br)c2)c1)C1CC1 | -0.759 | -73.7
70 | CCOCCNc1nc(C2CCCC2)nc2c1cnn2C | 5.12 | 1.57
71 | CCc1nc2n(n1)CC(NCc1ccnc(-c3ccccc3)n1)CC2 (stereo unspecified) | -7.45 | 5.5
72 | COc1ccc(C(=O)N2CCCCC2c2nc(C)cs2)nn1 (stereo unspecified) | -4.46 | -31.3
73 | Cc1csc(N2CCCN(C(=O)c3cnns3)CC2)n1 | 1.66 | -7.36
74 | CCCNC(=O)c1cc2c(c3ccccc3n2C)n1C(=O)N(C)C | 2.3 | -2.9
75 | COc1cccc(CNCc2c(C(C)C)nn(C)c2N(C)C)c1OC | -3.61 | 31.1
76 | O=C1CCCCN1Cc1cccc(NC(=O)N2CCSCC2)c1 | -4.71 | -1.06
77 | COc1ccccc1CC1CCCN(CC(=O)N2CCOCC2)C1 (stereo unspecified) | -1.41 | 16.7
78 | Cc1ccc(OCC(=O)NCc2ccccc2F)nc1 | -0.524 | -8.96

Row | Compound | Percent Effect [1] [%] | Percent Effect [2] [%]
79 | CC(C)Nc1ncnc2c1CCN(C(=O)c1ccncc1F)CC2 | -1.6 | -6.39
80 | O=C(CC1CN(Cc2ccccc2)CCO1)NC1CCCC1 (stereo unspecified) | -3.53 | 1.42
81 | Cn1ccnc1CN1CC[C@@H](NS(C)(=O)=O)[C@@H]1Cc1cccnc1 | -0.168 | -4.31
82 | CC(=O)c1ccc(C(=O)NCCCOC(C)c2ccccc2)s1 (stereo unspecified) | -4.7 | -71.8
83 | Cc1nccn1CC1CCCN1S(=O)(=O)Cc1ccccc1 (stereo unspecified) | -1.4 | 4.42
84 | COC(=O)c1cccn1C1CCN(C(=O)c2cn[nH]c2C)CC1 | -3.31 | -8.31
85 | CC(C)c1nc(C2CCCN2CC(=O)N2CCc3ccccc32)no1 (stereo unspecified) | 1.52 | 10.6
86 | O=C(c1cnc(C2CC2)s1)N1CCCC(n2cccn2)C1 (stereo unspecified) | -2.52 | 24.9
87 | CCn1cc(NC(=O)NCC2(N3CCOCC3)CCSC2)cn1 (stereo unspecified) | 1.79 | -20
88 | CCc1nc(COc2ccc(OCc3cnn(C)c3)cc2)no1 | 0.524 | -31
89 | CN(C)c1cc(CNC(=O)c2ccc(=O)[nH]n2)ccn1 | -3.92 | -29.1
90 | O=C(c1ccc[nH]1)N1CCc2c(COCC3CC3)cncc2C1 | -0.626 | 1.55
91 | NC(=O)c1ccc(S(=O)(=O)NC(=O)COc2ccc3c(c2)CCC3)cc1 | -2.01 | 13.5
92 | O=C(Cc1ccc(F)cc1)NCCNCC1CNc2ccnn2C1 (stereo unspecified) | -2.44 | -33.6
93 | Cc1nc(C)n(CC2CCCN(CCNC(=O)OC(C)(C)C)C2)n1 (stereo unspecified) | -2.36 | 7.06
94 | CCCOCC(=O)NC1CCc2nc(C)cn2C1 (stereo unspecified) | 1.62 | 7.61
95 | CC(C)C(C(=O)N1CCC(Nc2cccnn2)CC1)n1cncn1 (stereo unspecified) | 0.434 | 12.4
96 | Cc1noc(CN2CCC(c3ccnn3CCO)CC2)n1 | -2.2 | 4.21
97 | Cc1nnc(CN2CCN(CC(O)c3cccc(F)c3)CC2)n1C (stereo unspecified) | -0.288 | 18.7
98 | Cc1ccc(CN2CCCn3c(nc(Cn4cncn4)cc3=O)C2)s1 | -1.14 | -10.9
99 | CC(c1nc(C2CC2)no1)N1CCN(Cc2cccc(C#N)c2)CC1 (stereo unspecified) | -3.08 | 9.24
100 | O=C(Nc1ccc(F)c(Br)c1)N1CCCC1 | 4.74 | -23.1
101 | Cn1nc(C2CN(C(=O)c3cscn3)C2)c2nccnc21 | 2.04 | 8.15
102 | CC(C)CCN1CN=C(NS(=O)(=O)c2ccc(F)cc2)NC1 | -1.13 | -27.2
103 | c1ccc(Cn2cc(CNCC3CCCN3c3cccnn3)cn2)cc1 (stereo unspecified) | 8.82 | 22.8
